From a collection of fitness landscapes (doi:10.1126/science.1257360)
The full ranking holds about 140,000 sequences; the median of “enrichment ratio after two sorts for PhoP signalling” is about 0, and the highest 2% start at about 11. The sample holds the highest values, similar sequences and a random draw of the others, so the mix is not that of the screen.

B1: PhoQ; a variant is named by its letters at X, in order, P23837 (parent)
chain: MKKLLRLFFPLSLRVRFLLATAAVVLVLSLAYGMVALIGYSVSFDKTTFRLLRGESNLFYTLAKWENNKLHVELPENIDKQSPTMTLIYDENGQLLWAQRDVPWLMKMIQPDWLKSNGFHEIEADVNDTSLLLSGDHSIQQQLQEVREDDDDAEMTHSVAVNVYPATSRMPKLTIVVVDTIPVELKSSYMVWSWFIYVLSANLLLVIPLLWVAAWWSLRPIEALAKEVRELEEHNRELLNPATTRELTSLVRNLNRLLKSERERYDKYRTTLTDLTHSLKTPLXXLQXXLRSLRSEKMSVSDAEPVMLEQISRISQQIGYYLHRASMRGGTLLSRELHPVAPLLDNLTSALNKVYQRKGVNISLDISPEISFVGEQNDFVEVMGNVLDNACKYCLEFVEISARQTDEHLYIVVEDDGPGIPLSKREVIFDRGQRVDTLRPGQGVGLAVAREITEQYEGKIVAGESMLGGARMEVIFGRQHSAPKDE

Variants of: B1
Assay: enrichment ratio after two sorts for PhoP signalling (ratio (wild type AVST 3.29)); higher = more functional
Settings: with PhoP (E. coli)

Variant | enrichment ratio
SAFP | ≤ 0.25
QGAG | ≤ 0.25
QVAH | ≤ 0.25
AKQL | ≤ 0.25
AQQL | ≤ 0.25
WIQL | ≤ 0.25
AGQL | 11.6
GGQL | ≤ 0.25
ADQL | ≤ 0.25
TGQL | 5.01
AIQL | 11.7
CGQL | 14.3
MQGH | ≤ 0.25
FDDD | ≤ 0.25
AMFM | ≤ 0.25
PNFI | ≤ 0.25
KCCR | ≤ 0.25
RQPM | ≤ 0.25
IGQV | ≤ 0.25
GHHN | ≤ 0.25
PRDV | ≤ 0.25
SEQG | 17.8
AQQG | 12.7
AKQG | ≤ 0.25
AEQG | ≤ 0.25
SLQG | ≤ 0.25

Variant | enrichment ratio
SQQG | 6.66
HAGM | ≤ 0.25
HMVE | ≤ 0.25
VFKE | ≤ 0.25
HGRI | ≤ 0.25
FPCA | ≤ 0.25
GKQD | ≤ 0.25
NAHY | ≤ 0.25
TAHY | 27.1
MAHY | 20.2
KAHY | ≤ 0.25
AHHY | ≤ 0.25
TAPI | ≤ 0.25
NMRM | ≤ 0.25
ANCT | 21
NICT | ≤ 0.25
KACT | ≤ 0.25
AHCT | ≤ 0.25
AWCT | ≤ 0.25
YACT | 0.253
EQCT | ≤ 0.25
AQCT | 20.8
AACT | 12.4
RICT | ≤ 0.25
AICT | 18
SNCT | 8.8

Variant | enrichment ratio
ALFD | ≤ 0.25
SHFP | 0.324
WCTK | ≤ 0.25
FYGE | ≤ 0.25
MNPG | ≤ 0.25
FEMT | 3.56
ENFC | ≤ 0.25
SYCA | ≤ 0.25
EDSI | ≤ 0.25
QHRH | ≤ 0.25
QHNH | 13.9
QHGY | 8.42
QHNS | 5.2
NHNH | ≤ 0.25
QHRI | ≤ 0.25
THNH | 16.2
SHNH | 1.34
QHNY | 27.5
LVRE | ≤ 0.25
EGNA | ≤ 0.25
TEWN | 9.81
TERM | ≤ 0.25
TEWA | 38.4
TEWG | 3.3
NIYL | ≤ 0.25
YTYL | ≤ 0.25

Variant | enrichment ratio
TEWR | 6.71
TEGM | 4.56
TEWM | 73.1
TEWS | 28.5
KSWS | ≤ 0.25
TEYL | 13
QHAH | ≤ 0.25
DNQP | ≤ 0.25
LKHW | ≤ 0.25
NWHW | ≤ 0.25
WFMI | ≤ 0.25
IWYG | ≤ 0.25
WQRD | ≤ 0.25
HEYK | ≤ 0.25
RHGY | ≤ 0.25
MEAM | 9.82
TEWL | 21.7
QEWD | 4.99
KSWL | ≤ 0.25
TERL | ≤ 0.25
TEGL | 13.2
TEEL | ≤ 0.25
KSWD | ≤ 0.25
TEWD | 13
NEAM | ≤ 0.25
MEWL | ≤ 0.25

Variant | enrichment ratio
TEAM | 16.4
SQYM | ≤ 0.25
VRMI | ≤ 0.25
QHIN | ≤ 0.25
SFID | ≤ 0.25
DARD | ≤ 0.25
RDIV | ≤ 0.25
TEWF | 22
QEWF | ≤ 0.25
NYWF | ≤ 0.25
RLCT | ≤ 0.25
NKEG | ≤ 0.25
AQVE | 34.1
WIVI | ≤ 0.25
AQVI | 18.1
ICVI | ≤ 0.25
ADVE | ≤ 0.25
AQVA | 14.1
NQVI | ≤ 0.25
AQRA | ≤ 0.25
AQHE | ≤ 0.25
AQVK | ≤ 0.25
VHVI | ≤ 0.25
AIVI | 13
DEDS | ≤ 0.25
DGNR | ≤ 0.25

Variant | enrichment ratio
DLTS | ≤ 0.25
PPKY | ≤ 0.25
ICPL | ≤ 0.25
KKGI | ≤ 0.25
DIWR | ≤ 0.25
HNLR | ≤ 0.25
AQWG | ≤ 0.25
AQVS | 14
NMVI | ≤ 0.25
EQVS | ≤ 0.25
KQVS | ≤ 0.25
AIVE | 12.3
AMVI | 16.3
RIVE | ≤ 0.25
VLVI | ≤ 0.25
AQVC | 9.47
AKVE | ≤ 0.25
AQVG | 12
DFYH | ≤ 0.25
PRHA | ≤ 0.25
KVWY | ≤ 0.25
KKYK | ≤ 0.25
ETML | ≤ 0.25
